Peg3 promoter – Peg3 promoter activity inhibition | inhibition, % at 20 µM | HeLa PEG-Prom luciferase reporter, luminescence, overnight | actives 1.7% (n = 360,000);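 active means inhibition of at least 50% at 20 µM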
LGR2 antag – Drosophila LGR2 receptor signaling inhibition; HEK293 LGR2, CRE-luciferase, bursicon-stimulated, 4 h; actives 0.35% (n = 380,000); AID 720647; inhibition, % at 9.99 µM;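 active means drop in luminescence signal, shown as inhibition above about 50% in the replicate tests, limit read from the data, passing the limit was not always enough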;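 further: agonist challenge used bursicon conditioned medium at about half maximal strength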
KKLEB tox – CF airway cell cytotoxicity counter-screen. KKLEB CF airway cells viability, ATPlite luminescence, overnight; active compounds read low; cells stimulated with P. aeruginosa culture filtrate. activity change (cytotoxicity), % at 5 µM. actives 0.36% (n = 360,000);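 active means corrected activity change at or below -50% at 5 µM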
Mdm2 MdmX PPI – inhibitors of human Mdm2/MdmX interaction; O15151+Q00987; SaOS-2 split-luciferase Mdm2/MdmX complementation, luminescence; inhibition, % at 8 µM; actives 3% (n = 330,000);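 active means inhibition of at least 50% at 8 µM in the primary screen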
Target sequence (O15151 whole entry, looked up): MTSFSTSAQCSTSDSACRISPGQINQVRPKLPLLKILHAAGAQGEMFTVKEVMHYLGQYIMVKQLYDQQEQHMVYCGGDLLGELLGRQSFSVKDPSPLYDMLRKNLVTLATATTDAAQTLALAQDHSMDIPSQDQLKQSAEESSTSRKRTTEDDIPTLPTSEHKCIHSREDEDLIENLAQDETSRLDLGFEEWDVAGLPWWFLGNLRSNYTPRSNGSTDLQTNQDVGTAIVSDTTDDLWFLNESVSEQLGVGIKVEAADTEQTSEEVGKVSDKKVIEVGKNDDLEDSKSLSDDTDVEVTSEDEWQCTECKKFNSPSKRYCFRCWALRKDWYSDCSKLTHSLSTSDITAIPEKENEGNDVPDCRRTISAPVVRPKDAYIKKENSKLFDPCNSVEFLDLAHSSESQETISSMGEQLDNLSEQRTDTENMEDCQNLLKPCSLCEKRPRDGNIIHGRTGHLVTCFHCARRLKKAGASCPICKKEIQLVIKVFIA
Target sequence (Q00987 whole entry, looked up): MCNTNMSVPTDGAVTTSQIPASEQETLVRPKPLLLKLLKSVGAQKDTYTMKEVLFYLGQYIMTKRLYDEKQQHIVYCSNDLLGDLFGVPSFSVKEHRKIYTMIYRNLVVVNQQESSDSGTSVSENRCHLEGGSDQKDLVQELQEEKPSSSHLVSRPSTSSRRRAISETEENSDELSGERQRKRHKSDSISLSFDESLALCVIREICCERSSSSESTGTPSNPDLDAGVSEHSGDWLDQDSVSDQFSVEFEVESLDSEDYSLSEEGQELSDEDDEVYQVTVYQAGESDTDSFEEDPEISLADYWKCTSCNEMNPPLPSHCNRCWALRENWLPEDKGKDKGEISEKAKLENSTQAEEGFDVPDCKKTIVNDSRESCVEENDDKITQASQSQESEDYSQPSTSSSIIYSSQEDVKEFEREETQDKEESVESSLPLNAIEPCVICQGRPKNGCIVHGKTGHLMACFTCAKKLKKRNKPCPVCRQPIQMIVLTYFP
CF NFkB block – blocks PAF-induced NF-kB reporter in cystic fibrosis cells. KKLEB NF-kB-GFP reporter, GFP fluorescence overnight. inhibition, % at 5 µM. actives 0.86% (n = 360,000);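 active means at least 50% inhibition at 5 µM, scaled per plate between neutral and stimulator controls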;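 further: PAF is a Pseudomonas aeruginosa culture filtrate used as stimulus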
HSP90 refold inh – inhibitors of HSP90 luciferase refolding in rabbit reticulocyte lysate. luciferase refolding luminescence, 3 h. inhibition, % at 5.6 µM. actives 0.91% (n = 290,000). AID 1789;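 active means inhibition above the screen-wide mean plus 3 SD, computed separately per campaign, cut at about 16% in these data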;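 further: inhibitors lower the luminescence because luciferase stays unfolded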
Mdm2-MdmX conf – confirmation of human Mdm2/MdmX interaction inhibitors; shares compounds with Mdm2 MdmX PPI; Mdm2-MdmX binding, luminescent assay; inhibition, % at 8 µM; actives 55% (n = 10,000); AID 489028; in the data active means inhibition above about 40%
FLuc counter – inhibits full-length luciferase, flagging false Mdm2/MdmX hits; SaOS-2 full-length luciferase counterscreen, luminescence; shares compounds with Mdm2 MdmX PPI; inhibition, % at 8 µM; actives 77% (n = 6,200);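 active means mean inhibition at 8 µM reaching about 37%, which flags the compound as non-specific, limit read from the data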;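 further: p53-null SaOS-2 cells with luciferase driven by a doxycycline-inducible promoter; compound on cells about two nights before reading with doxycycline added after day one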
Numbers stand for hits; – = inactive; ? = inconclusive; · = no result shown. Most compounds without a hit are left out; they make up all but 3.6% or so of the library.

SMILES	Peg3 promoter	LGR2 antag	KKLEB tox	Mdm2 MdmX PPI	CF NFkB block	HSP90 refold inh	Mdm2-MdmX conf	others
COc1ccc(/C=N/Nc2cc(C)nc3ccc(OC)cc23)c(OC)c1	106.6	102.9	–	100.0	–	–	99.3	FLuc counter=51.5
CCCN(CCC)C(=S)NC(=O)c1ccc(-c2ccccc2)cc1	–	–	–	55.2	–	–	–
CCNC(=O)C[C@@H]1CC[C@@H]2[C@H](COc3ccc(NC(=O)c4cscn4)cc3C(=O)N2C)O1	·	–	·	·	·	·	·
Cc1ccc(S(=O)(=O)Nc2ccc3c(c2)C(=O)N([C@@H](C)CO)C[C@@H](C)[C@@H](CN(C)S(C)(=O)=O)OCCCC[C@@H](C)O3)cc1	·	–	·	·	·	·	·
O=C(NCC1CCCO1)c1cccc2c1C(=O)c1ccc(N3CCC(Cc4ccccc4)CC3)cc1S2(=O)=O (stereo not drawn)	63	·	–	54	–	·	–
Cc1ccc(Nc2c(N)c(=O)oc3ccccc23)cc1	–	·	–	58	–	–	–
O=C(Cc1ccc(F)cc1)Nc1nnc(SCC(=O)N2CCCCC2)s1	–	–	–	–	–	–	·
CCC(=O)Nc1ccc2c(c1)OC[C@@H](C)N(C(=O)CN(C)C)C[C@H](C)[C@@H](OC)CN(C)C2=O	·	–	·	·	·	·	·
O=C(Nc1ccc(N2CCOCC2)c(Cl)c1)c1c(F)c(F)c(F)c(F)c1F	51.9	·	–	56.9	–	–	45.6	FLuc counter=45.1
CN(C)CC(=O)N[C@H]1CC[C@H](CCn2cc(C3CC3)nn2)O[C@H]1CO	·	–	·	·	·	·	·
CCNC(=S)N/N=C1\C(=O)c2cccc3cccc1c23	–	·	–	–	–	–	·
O=C(CCc1ccccc1)NC(NC(=S)Nc1cccc(Cl)c1)C(Cl)(Cl)Cl (stereo not drawn)	–	–	–	–	–	–	·
COc1ccc(OCCSCc2nnc(NC(=O)Nc3ccc(Cl)cc3)s2)cc1	–	·	–	63	–	–	–
C[C@H](CO)N1C[C@H](C)[C@@H](CN(C)C(=O)CCCN(C)C)OCCCC[C@H](C)Oc2ccc(NC(=O)Nc3ccc4c(c3)OCO4)cc2C1=O	·	–	·	·	·	·	·
Cc1ccc(Cn2ccsc2=NC(=O)COC(=O)c2ccc(NC(=O)CC#N)cc2)cc1	–	–	–	–	–	·	·
Cc1ccccc1C(=O)N1CCN(c2ccc(NC(=O)c3ccc([N+](=O)[O-])o3)cc2)CC1	101	–	–	72	64	–	76	FLuc counter=90
C[C@H](CO)N1C[C@H](C)[C@@H](CN(C)Cc2ccccc2)Oc2ncc(/C=C/c3ccccc3)cc2C1=O	·	–	·	·	·	·	·
CCc1[nH]nc(C(=O)NC2CCCc3c2cnn3-c2cc(C)cc(C)c2)c1C (stereo not drawn)	–	–	–	76.4	–	–	81.1	FLuc counter=95.2
CN(C)c1ccc(-c2cc(O)c3ncccc3c2)cc1	–	–	–	91.9	–	·	84.5	FLuc counter=50.2
O=C(CSc1ncn[nH]1)N1N=C2/C(=C/c3ccccc3)CCCC2C1c1ccccc1 (stereo not drawn)	–	–	–	53	–	–	–
OC(CN1CCCCC1)Cn1c2ccc(Cl)cc2c2cc(Cl)ccc21 (stereo not drawn)	104	–	–	75	–	–	–
COc1cc(OC)cc(C(=O)NC(=S)Nc2cc3oc4ccccc4c3cc2OC)c1	–	–	-51.9	72.2	54.8	–	–
CCOC(=O)/C(C#N)=C\c1cccnc1	–	–	–	–	–	–	·
COc1ccc(NC(=O)C(=O)c2cn(CC(=O)N3CCCC3)c3ccccc23)cc1	–	–	–	58.3	–	–	54.5	FLuc counter=88.6
CCN1CCN(c2cc(C)c3cc(NC(=O)c4cccc(OC)c4)ccc3n2)CC1	–	–	–	–	–	–	·
SMILES	Peg3 promoter	LGR2 antag	KKLEB tox	Mdm2 MdmX PPI	CF NFkB block	HSP90 refold inh	Mdm2-MdmX conf	others
COc1ccc(Cl)cc1C(=O)OCC(=O)Nc1cccnc1Cl	–	–	–	–	–	·	·
Cc1oc2c(c1C(=O)O)C(=O)c1ccccc1C2=O	–	–	–	–	–	–	·
CC1(C)CC(NC(=O)c2ccc(Cl)c(S(=O)(=O)N(Cc3ccccc3)c3ccccc3)c2)CC(C)(C)N1	107	?	–	99	–	·	93	FLuc counter=48
O=C(Oc1c(-c2ccccc2Cl)oc2ccccc2c1=O)c1ccc(Cl)cc1	–	–	–	67.3	–	–	52.7	FLuc counter=47.5
O=C(N/N=C/C=C/c1cccc([N+](=O)[O-])c1)C(O)c1ccccc1 (stereo not drawn)	–	–	–	–	–	–	·
CNC[C@@H]1Oc2c(NC(=O)C3CCCCC3)cccc2C(=O)N([C@H](C)CO)C[C@@H]1C	·	–	·	·	·	·	·
Cc1noc(/C=C/Nc2ccc(F)cc2F)c1[N+](=O)[O-]	–	–	–	–	–	–	·
O=c1c2ccccc2c(C=Nc2cccc(O)c2)c(O)n1-c1ccc2c(c1)OCO2	–	·	–	82	–	–	–
Cn1nnnc1Sc1ncnc2scc(Br)c12	103.8	?	–	98.6	77.7	·	–
COc1cc(Nc2ccc(C)cc2)c([N+](=O)[O-])nc1[N+](=O)[O-]	–	·	–	53	–	–	42	FLuc counter=87
CC(C)C[C@H]1CN([C@@H](Cc2ccc(O)cc2)CN2CCC[C@@H]2CN2C(=S)NC[C@@H]2Cc2ccccc2)C(=S)N1CCc1ccccc1	–	–	–	·	–	·	·
CCOc1ccc(-c2nc(N)ncc2Oc2cccc(OC)c2)c(O)c1	–	·	–	65.9	–	–	41.6	FLuc counter=61.8
Cc1ccccc1C(=O)N1CCN(c2ccc(NC(=O)c3cccnc3)cc2)CC1	–	–	–	–	–	–	·
C[C@H](CO)N1C[C@H](C)[C@H](CN(C)C(=O)C2CCCCC2)Oc2cc(-c3ccccc3)ccc2S1(=O)=O	·	–	·	·	·	·	·
COc1ccccc1NC(=O)N[C@H]1C=C[C@H](CC(=O)N[C@H](C)c2ccccc2)O[C@H]1CO	·	–	·	·	·	·	·
CCC1C(=NO)C(CC)C(c2ccccc2)NC1c1ccccc1 (stereo not drawn)	64	–	–	52	–	–	–
Cn1c(=O)c(C(=O)Nc2ccccn2)c(O)c2ccccc21	–	·	–	66.7	–	–	60.4	FLuc counter=–
O=c1c2ccccc2nc(-c2ccc(Cl)c(Cl)c2)n1O	–	·	–	81.9	–	–	64.2	FLuc counter=–
Cc1ccc(S(=O)(=O)N(C)C[C@@H]2OCCCC[C@H](C)Oc3ccc(NC(=O)Nc4ccc(F)cc4)cc3C(=O)N([C@H](C)CO)C[C@@H]2C)cc1	·	–	·	·	·	·	·
C[C@@H]1CN([C@H](C)CO)C(=O)c2cc(C#C[C@@H](C)O)cnc2O[C@@H]1CN(C)Cc1ccccn1	·	–	·	·	·	·	·

From PubChem BioAssay
